# Hit rate of the full screen: of about 360,000 compounds, about 17,000 (4.7%) were called active. Inconclusive results (about 5%) are left out. Cut-off read from the data, not from the text of the source: active = activity change below about -50%; inconclusive = mostly about -30% to -49%; inactive = weaker than that. Shown is part of a subset that was picked to be rich in actives.
# Experiment: qHTS for Inhibitors of Inflammasome Signaling: IL-1-beta AlphaLISA Primary Screen
# Conditions: THP-1 LPS/ATP IL-1B secretion, 16 h; at 57.5 µM, hits give low values
# In short: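 THP-1 cells pretreated 1 hr with compounds (up to 57.5 uM final), then stimulated with LPS (250 ng/mL final) plus ATP (1.25 mM final); secreted IL-1B measured by AlphaLISA after 16 hr, decreased signal indicating inhibition.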
# % is set by controls: 0 for no effect and ±100 for the full control effect.
row,Structure (SMILES),activity change
1,CC/C(=C\c1ccc(Cl)cc1)c1ccncc1,3.7% (inactive)
2,CCCC(=O)Nc1ncnc2c1ncn2[C@@H]1O[C@@H]2OP(=O)(O)OC[C@H]2[C@H]1OC(=O)CCC,0% (inactive)
3,Fc1ccc(Cn2nnnc2C(c2cccs2)N2CCCCCC2)cc1 (stereo unspecified),-13.3% (inactive)
4,C=CC(=O)Nc1ccc(Nc2ccnc(Nc3ccc(N4CCN(C)CC4)cc3)n2)cc1,-83.2% (active)
5,COc1ccc(NC(=O)c2cc(-c3cc(OC)c(OC)c(OC)c3)nc3ccccc23)c(OC)c1,42.6% (inactive)
6,Cc1ccnc(NC(=O)Cn2ccc([N+](=O)[O-])n2)c1,15.1% (inactive)
7,COC(=O)c1ccc2nc(C3CCCCC3)c(Cc3cccc(F)c3)n2c1,20.9% (inactive)
8,C/C=C/c1ccc(OCC(O)CN2CCCCCCC2)c(OC)c1 (stereo unspecified),-53.6% (active)
9,O=C(CSc1nnc(N2CCOCC2)n1-c1cccc(F)c1)N1CCN(c2ccccn2)CC1,2.69% (inactive)
10,NC(=O)C1CCN(C(=O)c2cn(-c3ccccc3)nc2-c2cccnc2)CC1,-2.49% (inactive)
11,CC1CN(C(=O)c2cccc(NS(=O)(=O)c3ccc(Br)cc3)c2)CC(C)O1 (stereo unspecified),53% (inactive)
12,COc1cccc(-c2cnc3c(NC(C)=O)cc(-c4cc(F)ccc4OC)cn23)c1,-11.1% (inactive)
13,COc1ccccc1-c1sc2ccccc2c1-c1ccc(Br)nc1,26.6% (inactive)
14,CCc1nnc(NC(=O)C2CCN(C(=O)c3ccccc3C)CC2)s1,-4.49% (inactive)
15,O=S(=O)(Nc1ccc2ccccc2c1)N1CCCCC1,-5.44% (inactive)
16,N/C(=N\OC(=O)Cc1ccc([N+](=O)[O-])cc1)c1ccccn1,-21.1% (inactive)
17,CCOC(=O)N(C)c1c(CC)nc2c(OCc3ccccc3C(=O)OC)cccn12,6.05% (inactive)
18,O=C(CSc1nnc(-c2ccncc2)n1-c1ccc(Cl)cc1)Nc1ccc(C(=O)O)cc1,8.71% (inactive)
19,O=[N+]([O-])c1ccc(C=Nc2ccc(Cl)cc2Cl)s1,-106% (active)
20,COc1cccc(NC(=O)CN(C)C(=O)c2cc(Cl)nc3ccccc23)c1,17.2% (inactive)
21,COc1ccc(/C=C/C(=O)OCC(=O)Nc2cccc(Oc3ccccc3)c2)c(OC)c1,-2.25% (inactive)
22,CC(=O)Nc1cc(-c2ccc(N3CCN(C)CC3)cc2)cn2c(-c3ccc(F)cc3)cnc12,-91.8% (active)
23,O=C1CS(=O)CN1c1ccc(Oc2ccccc2)cc1 (stereo unspecified),15% (inactive)
24,CC1CC(C)CN(c2ccc(S(=O)(=O)N3CCOCC3)cc2)C1 (stereo unspecified),-9.62% (inactive)
25,O=C(NC1CCN(Cc2ccccc2)CC1)c1cc(Br)c(Br)[nH]1,-123% (active)
26,CCOC(=O)CSc1ccccn1,3.79% (inactive)

row,Structure (SMILES),activity change
1,COCCNc1ccc(-c2n[nH]c(=O)c3ccccc23)cc1[N+](=O)[O-],20.3% (inactive)
2,CCc1ccc(C(CNc2nc(C(F)(F)F)nc3ccccc23)N(C)C)cc1 (stereo unspecified),-104% (active)
3,CC(CC(=O)N1CCN(S(=O)(=O)c2ccccc2)CC1)n1cncn1 (stereo unspecified),-19.9% (inactive)
4,COc1ccc(/C=C2/SC(=O)N(CCCCCC(=O)Nc3ccccc3C(=O)O)C2=S)cc1,34.4% (inactive)
5,COc1ccc([C@H]2N[C@]3(CCCN(CC4CCCCC4)C3=O)[C@H]3C(=O)N(C)C(=O)[C@@H]23)cc1,-15% (inactive)
6,COc1ccccc1NC(=O)CC(NCCN(C)C)C(=O)O (stereo unspecified),12.6% (inactive)
7,CN=C(NC#N)NCCSCc1nc[nH]c1C,33.7% (inactive)
8,CO[C@@H]1CN(C)C(=O)c2cc(NC(=O)C3CC3)ccc2OC[C@H](C)N(C(=O)CN2CCOCC2)C[C@@H]1C,11% (inactive)
9,O=C(CCN1C(=O)c2ccccc2C1=O)C1=NN[C@@H]2C(=O)N(c3ccc(F)cc3)C(=O)[C@H]12,5.83% (inactive)
10,Cc1cc(NC(=O)CCN2CCN(Cc3ccccc3)CC2)ccc1Br,-54% (active)
11,CCOC(=O)c1c(NC(=O)COC(=O)c2ccc(S(=O)(=O)C(F)F)cc2)sc(C(=O)N(C)C)c1C,-22% (inactive)
12,O=C(NNC(=O)C(O)c1ccccc1)NC1CCCCC1 (stereo unspecified),14.4% (inactive)
13,COc1cc2c(cc1OC)C(/C=C/c1ccco1)=NCC2,-75.5% (active)
14,CC(=O)Nc1nc2ccccc2n1Cc1ccc(C)cc1,-12.8% (inactive)
15,Nc1nc2c(ncn2[C@@H]2O[C@H](CNCc3ccc(OCCCN4CCOCC4)cc3)[C@@H](O)[C@H]2O)c(=O)[nH]1,16.8% (inactive)
16,CNC(=O)C[C@H]1C(=O)N(Cc2ccccc2)C[C@@H]1CSC,-8.27% (inactive)
17,Cc1cc(Br)ccc1NC(=O)c1cnc(N2CCN(c3ccccn3)CC2)c2ccccc12,1.57% (inactive)
18,Cc1ccc(NC(=O)c2cc([N+](=O)[O-])ccc2Cl)c(O)c1,-76% (active)
19,COc1ccc(/C=N/NC(=O)CNC(=O)c2ccc(S(=O)(=O)N3CCCC3)cc2)c(OC)c1,16.6% (inactive)
20,N#C/C(=C/c1ccc(-c2ccccc2[N+](=O)[O-])o1)C(=O)NCCN1CCCCC1,-54.1% (active)
21,CCCC(=O)n1nc(NCc2ccc(OC)cc2)nc1NCc1ccc(OC)cc1,15.3% (inactive)
22,COC(=O)c1ccc2nc(-c3cccc(Br)c3)c(Cc3ccccc3C(F)(F)F)n2c1,0% (inactive)
23,CCN(CC)C(=O)C(C)N1c2cccc3cccc(c23)S1(=O)=O (stereo unspecified),13.2% (inactive)
24,CCc1nc2c(OCCOc3ccccc3)cccn2c1N(C)C(=O)c1cccs1,-18.6% (inactive)
25,CCC(=O)Nc1nc(OC)cc(OC)n1,5.6% (inactive)

# Reference: PubChem BioAssay AID743279 (National Center for Advancing Translational Sciences (NCATS), 2014)
